# Many of the other results were omitted from the sample, so hits are more common in it than they were.
# KDM5B inhibitor = blocks human KDM5B histone demethylase activity; Q9UGL1; KDM5B demethylase, FDH-coupled NADH fluorescence (FDH is formaldehyde dehydrogenase); Potency, µM (highest dose often 57.7 µM), hits mostly inhibitors; 220,000 compounds, 2.6% hits; AID 1347165; active = well fitted inhibition curve with a large enough effect; also: 0% is about no effect; nearly all actives have a fitted effect of over 70% in size
#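 Inhibition is measured as reduced NADH fluorescence generation from FDH coupling to formaldehyde release. Truncated KDM5BΔAP at 200 nM final acts on H3K4me3 peptide (12.5 µM in substrate mix) in pH 7.5 HEPES buffer with Tween-20, 30 min, room temperature.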
# Starred values were filed as active, the others as inactive; i = inactive. Potency is read from the fitted curve at half-maximal effect.
SMILES,KDM5B inhibitor
COc1ccc(C2CCCN2C(=O)Cn2cccnc2=O)c(OC)c1 (stereo not given),i
N#Cc1cccc(-c2ccnc(N[C@H]3CO[C@H]4[C@@H]3OC[C@@H]4NC(=O)c3cccs3)n2)c1,32µM*
COc1ccc(Cc2nc3ccc(C(=O)NCCc4ccccn4)cc3o2)cc1OC,i
CCc1cc(=O)n(CC(=O)N2CCN(c3ccccc3F)CC2)c(N2CCOCC2)n1,i
CC(=O)Nc1ccc(CN2C(=O)OC3(CCN(C(=O)C(C)C)CC3)C2(C)c2ccccc2)cc1 (stereo not given),i
COc1ccc(-c2cc(C(=O)NCc3ccc(C)cc3)c3cc(C(C)C)ccc3n2)cc1,i
O=C(Nc1ccc(N2CCCCCC2)c(C(=O)O)c1)c1ccccc1Cl,i
O=C(COc1ccccc1)N1CCCC(c2noc(COc3ccccc3)n2)C1 (stereo not given),i
Cc1cccc(OCc2nc3c4c(ncn3n2)OC2=C(C(=O)CCC2)C4c2ccco2)c1C (stereo not given),i
Nc1nc(N2CCOCC2)nc2c1C(C(=O)Nc1ccc(Cl)cc1)CC(=O)N2 (stereo not given),i
Cc1c(-c2cccc(Cl)c2)nn2c1NC(=O)CC2C(=O)Nc1ccc2c(c1)OCO2 (stereo not given),i
COc1ccc([S+](=O)([O-])c2nnn3c2nc(NCc2ccc(F)cc2)c2ccccc23)cc1,i
COc1ccc(-c2cc(C(=O)Nc3ccc4c(c3)OCO4)on2)cc1OC,i
CCOC(=O)C(C)Oc1ccc2c(=O)c(-c3ccc4c(c3)OCCO4)c(C)oc2c1 (stereo not given),i
CC1=C2C(=O)CC(c3cccc(Cl)c3)CC2=Nc2ccccc2N1 (stereo not given),i
COCCNC(=O)COC(=O)c1cc(-c2cccc3ccccc23)nc2ccccc12,i
CS(=O)(=O)c1ccc(-c2nc(C(=O)N3CCCC3)n3ccccc23)cc1,i
CC(C)CNC(=O)C(=O)Nc1ccc2cc[nH]c2c1,i
CCn1c(=O)n(CC(=O)NCC(=O)Nc2cccc(C)c2C)c2ccccc21,i
O=C(C1=Cc2ccccc2OC1)N1CCN(S(=O)(=O)c2cccc(Cl)c2)CC1,i
Cc1ccc(O)c(C(=O)N(C)Cc2cccc(F)c2)c1,i
COc1ccc(C(=O)OCCOc2ccc(C#N)cc2)cc1F,i
O=C1CC2CCN(Cc3ccc(C(F)(F)F)cc3)CC2CCN1 (stereo not given),i
COc1ccc(C(CNC(=O)c2ccc3c(c2)OCCO3)N2CCOCC2)cc1 (stereo not given),i
O=C(NCc1ccccc1)N1Cc2[nH]cnc2C[C@H]1c1nc(-c2ccc3c(c2)OCO3)no1,i
SMILES,KDM5B inhibitor
COc1ccc(/C=C/c2ccc3c(c2)C(=O)N2CC[C@H](NC(=O)CCC(=O)O)[C@H]2C(=O)N3)cc1,28µM*
CC(=O)Nc1cccc(-c2cc(-c3c(C)noc3C)cc3c2C(=O)N(C)C3)c1,i
Cc1ccc(Cn2cc(-c3ccncc3)cc2C(=O)NCc2ccc(N(C)C)cc2)cc1,i
COc1ccc(-c2cc3c(=O)n(CCNC(=O)Cc4ccc(C)cc4)ccn3n2)cc1,20µM*
O=C(c1nn(Cc2ccccc2)c(=O)c2ccccc12)N1CCCSc2ccccc21,i
CCCN1CCN(C(=O)c2ccc3c(c2)n(Cc2ccc(F)cc2)c(=O)c2ccnn23)CC1,22µM*
Cc1cc(C(=O)NCC(F)(F)F)c2c(C3CCCN3)noc2n1 (stereo not given),50µM*
O=C(O)CCNS(=O)(=O)c1ccccc1Cl,i
CC1(COc2cccnc2)COc2ccc(C(=O)NCCOc3ccccc3)cc2N1 (stereo not given),32µM*
Cc1ccccc1NC(=O)N1CCc2c(c3cc(F)ccc3n2C)C1,28µM*
N#CC1(Nc2ccccc2)CCCCC1,i
O=C(Nc1ccc(Cc2nc3ccccc3s2)cc1)C1CCCC1,i
Cc1cccc2[nH]c(C(=O)OCC(=O)Nc3ccccc3)cc12,i
Cc1ccccc1-n1nc(-c2c(C)nc3scc(CC(=O)NC(C)C)n3c2=O)cc1C,28µM*
Cc1nn2c(c1-c1ccccc1OCc1ccccc1)N(C(=O)COc1ccccc1C(N)=O)CCC2,i
CC(C)N1CC[C@@H]2[C@H]1C(=O)NC[C@H](CCC(=O)N1CCc3ccccc31)N2C,i
Cc1ccc(CC(=O)N2CCC(n3cc(-c4nc(C)no4)nn3)CC2)cc1,i
COC1CCN(c2cc(-c3ccccc3)nc3c(C)noc23)CC1,i
O=c1c2cc(Cl)ccc2ncn1Cc1ncon1,i
Cc1nc([C@@H]2CN(C(=O)c3cccs3)C[C@H]2C(N)=O)n[nH]1,i
c1csc(-c2nc(NC3CCCC3)c3ccccc3n2)c1,i
COc1ccc(C(=O)Nc2cccc(-c3nc4ccccc4o3)c2C)cc1[N+](=O)[O-],i
N#CC1=C(NC(=O)c2ccccc2)CCC(C#N)(c2ccccc2)C1 (stereo not given),i
CCCCCCC(C)NC(=O)N1CCN(c2ncc(C(F)(F)F)cc2Cl)CC1 (stereo not given),i
Cc1cc(C)c2c(=O)cc(C(=O)N(Cc3cccc(Cl)c3)C3CCS(=O)(=O)C3)oc2c1 (stereo not given),i
COc1ccc(-c2ccc3c(c2)C(=O)N2CC[C@H](NC(=O)C4CCCC4)[C@H]2C(=O)N3)c(OC)c1,32µM*
F[C@@H]1CN(Cc2nccs2)C[C@@H]1OCc1nc2ccncc2[nH]1,i

# Source: PubChem
